Several values for one entry are separate records, joined by “and”; a condition that tells them apart may be missing. Equal entries are not always repeated. Records with an inconclusive call do not appear. Entries that show only a call come without a potency. Activity calls are given as the source filed them. Unless noted, the call rests on the fitted dose curve; in most records, active means well fitted curve in the direction sought with a large enough effect in the repeat runs; inconclusive means weak or mixed curves; inactive means no such curve, though single readings can be large; an effect the other way counts as inactive or inconclusive.
Tests used:
[1] = qHTS assay to identify aromatase inhibitors - cell viability counter screen (AID 743084);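 further: cells stimulated with testosterone during compound exposure; nearly all actives have a fitted effect of over 55% in size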; further: potency means the concentration at half of the fitted maximal effect
[2] = target: Aryl hydrocarbon receptor (Homo sapiens) (UniProt P35869); assay: qHTS assay to identify small molecule that activate the aryl hydrocarbon receptor (AhR) signaling pathway (AID 743085);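 further: HG2L7.5c1 human HepG2 liver cells with stably integrated DRE-driven firefly reporter; series mostly up to about 70 µM; nearly all actives have a fitted effect of over 15% in size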
Aryl hydrocarbon receptor (Homo sapiens), sequence (P35869 whole entry, looked up): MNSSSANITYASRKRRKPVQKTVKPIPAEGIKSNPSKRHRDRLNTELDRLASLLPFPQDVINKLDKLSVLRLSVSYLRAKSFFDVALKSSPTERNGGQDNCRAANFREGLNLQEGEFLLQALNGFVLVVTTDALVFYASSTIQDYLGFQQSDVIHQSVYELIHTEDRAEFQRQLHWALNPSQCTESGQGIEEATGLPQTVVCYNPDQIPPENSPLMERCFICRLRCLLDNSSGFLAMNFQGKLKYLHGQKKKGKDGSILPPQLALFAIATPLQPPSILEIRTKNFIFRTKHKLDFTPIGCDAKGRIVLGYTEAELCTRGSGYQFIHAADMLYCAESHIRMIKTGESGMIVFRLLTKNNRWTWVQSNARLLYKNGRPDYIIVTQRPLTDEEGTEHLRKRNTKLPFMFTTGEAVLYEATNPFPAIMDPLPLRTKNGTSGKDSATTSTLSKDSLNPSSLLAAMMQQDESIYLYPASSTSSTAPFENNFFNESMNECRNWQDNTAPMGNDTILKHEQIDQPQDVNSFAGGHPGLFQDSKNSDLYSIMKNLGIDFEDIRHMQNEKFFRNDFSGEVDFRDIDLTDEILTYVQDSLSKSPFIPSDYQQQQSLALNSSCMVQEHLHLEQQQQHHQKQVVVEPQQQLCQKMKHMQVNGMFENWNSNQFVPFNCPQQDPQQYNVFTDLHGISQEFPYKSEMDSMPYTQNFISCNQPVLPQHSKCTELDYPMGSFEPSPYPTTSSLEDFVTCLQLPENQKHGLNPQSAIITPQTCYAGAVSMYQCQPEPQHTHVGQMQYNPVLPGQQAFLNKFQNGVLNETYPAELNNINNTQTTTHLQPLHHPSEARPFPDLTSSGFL
Method in brief: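 A multiplexed format paired cell viability (CellTiter-Fluor fluorescence) with AhR-dependent luciferase output (ONE-Glo luminescence) in the same wells of HepG2 DRE-luc cells after 24 h compound exposure at 37C.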

[3] = qHTS assay to identify small molecule that activate the aryl hydrocarbon receptor (AhR) signaling pathway - cell viability counter screen (AID 743086); further: nearly all actives have a fitted effect of over 45% in size; further: potency means the concentration at half of the fitted maximal effect
Method in brief: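 HepG2-AhR-luc (HG2L7.5c1) cells, 4000/well, were preincubated 5 h at 37C, exposed to compound in qHTS format for 24 hr at 37C, then given CellTiter-Fluor for 30 min; viability was read as fluorescence in the reporter wells.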

[4] = target: Peroxisome proliferator-activated receptor gamma (Homo sapiens) (UniProt P37231); assay: qHTS assay to identify small molecule agonists of the peroxisome proliferator-activated receptor gamma (PPARg) signaling pathway (AID 743094; active means well fitted activation curve with a large enough effect in the signal ratio in the repeat runs, not every such curve was filed as active; the % refers to the signal ratio; further: potency means the concentration at half of the fitted maximal effect)
Peroxisome proliferator-activated receptor gamma (Homo sapiens), sequence (P37231 whole entry, looked up): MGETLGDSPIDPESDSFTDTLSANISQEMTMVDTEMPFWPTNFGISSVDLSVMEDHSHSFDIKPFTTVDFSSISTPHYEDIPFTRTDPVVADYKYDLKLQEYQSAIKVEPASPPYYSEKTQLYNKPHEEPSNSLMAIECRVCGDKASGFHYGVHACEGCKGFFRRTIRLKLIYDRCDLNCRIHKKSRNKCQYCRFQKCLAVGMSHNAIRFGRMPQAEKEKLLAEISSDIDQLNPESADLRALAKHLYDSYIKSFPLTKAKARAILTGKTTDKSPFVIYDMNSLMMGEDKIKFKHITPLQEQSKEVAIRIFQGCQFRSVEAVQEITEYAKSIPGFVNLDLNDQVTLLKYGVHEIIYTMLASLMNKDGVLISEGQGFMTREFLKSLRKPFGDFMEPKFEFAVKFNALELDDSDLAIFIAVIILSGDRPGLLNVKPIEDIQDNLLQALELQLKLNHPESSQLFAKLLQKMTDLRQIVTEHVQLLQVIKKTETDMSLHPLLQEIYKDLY
Method in brief: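 Compounds dissolved in DMSO were added to PPARg UAS-bla HEK293H cells for 17 h at 37C, and reporter expression was quantified by fluorescence intensity after 1 h with LiveBLAzer B/G FRET substrate.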

[5] = target: Peroxisome proliferator-activated receptor gamma (Homo sapiens) (UniProt P37231); assay: qHTS assay to identify small molecule antagonists of the peroxisome proliferator-activated receptor gamma (PPARg) signaling pathway (AID 743191; calls by dose curve; further: series mostly up to about 63 µM; nearly all actives have a fitted effect of over 30% in size)
Method in brief: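 GeneBLAzer PPARg UAS-bla HEK293H cells carrying a UAS-driven beta-lactamase reporter were plated at 3000 cells/well, preincubated 5 h at 37C, then given compound for 17 h at 37C; LiveBLAzer B/G FRET substrate was read after 1 h at room temperature.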

[6] = qHTS assay to identify small molecule antagonists of the peroxisome proliferator-activated receptor gamma (PPARg) signaling pathway - cell viability counter screen (AID 743194); further: nearly all actives have a fitted effect of over 55% in size
Method in brief: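 PPARg-UAS-bla HEK293H cells were plated, rested 5 h at 37 C, then treated with compounds plus rosiglitazone (50 nM final) for 17 h at 37 C; viability was then read by CellTiter-Glo luminescence after 30 min at room temperature.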

[7] = qHTS assay for small molecule agonists of the antioxidant response element (ARE) signaling pathway (AID 743202; active means well fitted activation curve with a large enough effect in the signal ratio in the repeat runs, not every such curve was filed as active; the % refers to the signal ratio)
Method in brief: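 Read-out: LiveBLAzer B/G FRET substrate fluorescence after 2 h at room temperature, following 16 h compound treatment at 37 C of HepG2 cells carrying an ARE-driven beta-lactamase reporter.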

[8] = qHTS assay for small molecule agonists of the antioxidant response element (ARE) signaling pathway - cell viability counter screen (AID 743203; calls by dose curve; further: nearly all actives have a fitted effect of over 55% in size)
Method in brief: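 Following 16 hrs of compound treatment at 37C, HepG2 cells with an ARE-controlled beta-lactamase gene were lysed with CellTiter-Glo. Luminescence was read after 30 min at room temperature.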

[9] = qHTS assay for small molecule activators of the heat shock response signaling pathway - cell viability counter screen (AID 743209); further: nearly all actives have a fitted effect of over 50% in size
Method in brief: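 Readout: CellTiter-Glo luminescence, 30 min at room temperature. System: HSE-bla HeLa cells, 1500/well, plated overnight. Treatment: compounds in DMSO, 5 h at 37 C.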

[10] = qHTS assay for small molecule activators of the heat shock response signaling pathway (AID 743210; active means well fitted activation curve with a large enough effect in the signal ratio in the repeat runs, with a control signal flat, not every such curve was filed as active; the % refers to the signal ratio; further: series mostly up to about 63 µM)
Method in brief: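 HSE-bla HeLa cells (beta-lactamase reporter under heat shock response elements) were exposed to compounds for 5 h at 37 C, then loaded with LiveBLAzer B/G FRET substrate for 2.5 h at room temperature before fluorescence reading.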

[11] = qHTS assay to identify small molecule agonists of the peroxisome proliferator-activated receptor delta (PPARd) signaling pathway - cell viability counter screen (AID 743211); further: nearly all actives have a fitted effect of over 55% in size; further: potency means the concentration at half of the fitted maximal effect
Method in brief: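 Tox21 library compounds, delivered in DMSO, were incubated 17 h with PPARd-bla HEK293H cells; cytotoxicity was taken from CellTiter-Glo luminescence read 30 min after reagent addition.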

[12] = target: Peroxisome proliferator-activated receptor delta (Homo sapiens) (UniProt Q03181); assay: qHTS assay to identify small molecule agonists of the peroxisome proliferator-activated receptor delta (PPARd) signaling pathway (AID 743212; calls by dose curve; further: potency means the concentration at half of the fitted maximal effect)
Peroxisome proliferator-activated receptor delta (Homo sapiens), sequence (Q03181 whole entry, looked up): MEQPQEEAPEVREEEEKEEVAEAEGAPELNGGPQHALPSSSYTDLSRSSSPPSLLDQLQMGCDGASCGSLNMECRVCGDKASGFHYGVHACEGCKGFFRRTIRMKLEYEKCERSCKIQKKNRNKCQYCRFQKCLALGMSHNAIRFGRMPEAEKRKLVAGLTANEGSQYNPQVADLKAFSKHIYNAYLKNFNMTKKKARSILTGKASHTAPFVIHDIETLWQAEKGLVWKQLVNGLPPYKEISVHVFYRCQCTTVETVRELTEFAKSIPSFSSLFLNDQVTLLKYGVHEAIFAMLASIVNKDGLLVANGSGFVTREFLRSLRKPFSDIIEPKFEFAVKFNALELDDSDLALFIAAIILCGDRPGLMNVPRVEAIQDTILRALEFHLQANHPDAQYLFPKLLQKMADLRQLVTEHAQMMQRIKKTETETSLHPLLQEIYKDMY
Method in brief: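 GeneBLAzer PPARd UAS-bla HEK293H cells (beta-lactamase reporter under UAS control), plated and rested 5 h at 37 C, then exposed to compounds in DMSO at 37 C; LiveBLAzer B/G FRET substrate added, 2 h room temperature, fluorescence read.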

[13] = qHTS assay to identify small molecule antagonists of the peroxisome proliferator-activated receptor delta (PPARd) signaling pathway - cell viability counter screen (AID 743213); further: nearly all actives have a fitted effect of over 50% in size; further: potency means the concentration at half of the fitted maximal effect
Method in brief: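 Cytotoxicity counter screen: CellTiter-Glo luminescence read 30 min after addition, in the same wells as the reporter assay. There, PPARd UAS-bla HEK293H cells (3000/well) were treated 17 h at 37 C with compound and 300 nM L165041.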

[14] = target: Peroxisome proliferator-activated receptor delta (Homo sapiens) (UniProt Q03181); assay: qHTS assay to identify small molecule antagonists of the peroxisome proliferator-activated receptor delta (PPARd) signaling pathway (AID 743215; active means well fitted inhibition curve with a large enough effect in the signal ratio in the repeat runs, not every such curve was filed as active; the % refers to the signal ratio;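 further: cells stimulated with agonist L165041 at 300 nM final during compound exposure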; further: potency means the concentration at half of the fitted maximal effect)
Method in brief: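 HEK293H UAS-bla, PPARd; agonist L165041 300 nM final with cpd in DMSO; 37 C 17 h; FRET substrate, RT 2 h; fluorescence intensity.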

[15] = qHTS assay to identify small molecule agonists of the farnesoid-X-receptor (FXR) signaling pathway - cell viability counter screen (AID 743218); further: nearly all actives have a fitted effect of over 45% in size; further: potency means the concentration at half of the fitted maximal effect
Method in brief: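 Parallel cytotoxicity test: compound-treated (16 h, 37 C) HEK 293T FXR-bla reporter cells were lysed with CellTiter-Glo and luminescence recorded.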

[16] = qHTS assay to identify small molecule antagonists of the farnesoid-X-receptor (FXR) signaling pathway - cell viability counter screen (AID 743221; active means well fitted cell-killing curve with a large enough effect in the repeat runs, not every such curve was filed as active; further: nearly all actives have a fitted effect of over 50% in size; further: potency means the concentration at half of the fitted maximal effect)
Method in brief: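 Cytotoxicity is taken from ATP luminescence (CellTiter-Glo, 30 min, room temperature) in FXR-bla HEK 293T cells previously incubated 16 h at 37 C with compound and chenodeoxycholic acid at 50 uM final.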

[17] = target: Vitamin D3 receptor (Homo sapiens) (UniProt P11473); assay: qHTS assay to identify small molecule agonists of the vitamin D receptor (VDR) signaling pathway (AID 743222; calls by dose curve; further: potency means the concentration at half of the fitted maximal effect)
Vitamin D3 receptor (Homo sapiens), sequence (P11473 whole entry, looked up): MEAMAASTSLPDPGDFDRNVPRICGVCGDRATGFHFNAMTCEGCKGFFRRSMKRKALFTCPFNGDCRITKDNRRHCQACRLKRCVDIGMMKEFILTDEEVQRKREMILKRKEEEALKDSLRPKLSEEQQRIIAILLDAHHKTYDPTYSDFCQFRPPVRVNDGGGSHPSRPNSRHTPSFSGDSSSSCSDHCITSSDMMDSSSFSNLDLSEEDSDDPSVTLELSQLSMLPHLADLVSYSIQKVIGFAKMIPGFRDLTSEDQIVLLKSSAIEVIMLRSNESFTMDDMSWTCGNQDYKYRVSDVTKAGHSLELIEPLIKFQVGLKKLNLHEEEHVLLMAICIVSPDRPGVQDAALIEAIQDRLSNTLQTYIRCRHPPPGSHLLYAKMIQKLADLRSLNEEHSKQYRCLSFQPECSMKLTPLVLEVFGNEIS
Method in brief: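 In VDR-bla cells, compound-induced beta-lactamase expression is quantified by FRET substrate fluorescence. Treatment lasts 16 h at 37C; substrate develops 2 h at room temperature.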

[18] = target: Vitamin D3 receptor (Homo sapiens) (UniProt P11473); assay: qHTS assay to identify small molecule antagonists of the vitamin D receptor (VDR) signaling pathway (AID 743223; active means well fitted inhibition curve with a large enough effect in the signal ratio in the repeat runs, not every such curve was filed as active; the % refers to the signal ratio; further: potency means the concentration at half of the fitted maximal effect)
Method in brief: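 Quantitative HTS in VDR-bla reporter cells stimulated with 1alpha,25-dihydroxyvitamin D3, 3 nM final. Compound exposure 16 h, 37C, 5% CO2. Read-out: beta-lactamase FRET substrate fluorescence, 2 h RT.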

Row | Structure (SMILES) | Potency [1] | Potency [2] | Potency [3] | Potency [4] | Potency [5] | Potency [6] | Potency [7] | Potency [8] | Potency [9] | outcome [10] | Potency [11] | Potency [12] | Potency [13] | Potency [14] | Potency [15] | Potency [16] | Potency [17] | Potency [18]
1 | CC(=O)C(=O)O | inactive | inactive | inactive | inactive | inactive | inactive | inactive | inactive | inactive | inactive | inactive | inactive | inactive | inactive | inactive | inactive | inactive | inactive
2 | OC[C@H]1O[C@H](O[C@]2(CCl)O[C@H](CCl)[C@@H](O)[C@@H]2O)[C@H](O)[C@@H](O)[C@H]1Cl | inactive | inactive | inactive |  |  | inactive | inactive | inactive | inactive | inactive | inactive | inactive | inactive | inactive | inactive |  | inactive | inactive
3 | CNNCc1ccc(C(=O)NC(C)C)cc1 | inactive | inactive | inactive |  |  | inactive | inactive | inactive | inactive | inactive | inactive |  | inactive |  | inactive |  | inactive | inactive
4 | O=C(O)c1ccccc1 | inactive | inactive | inactive | inactive | inactive | inactive | inactive | inactive | inactive |  | inactive |  | inactive |  | inactive | inactive | inactive | inactive
5 | C[C@](N)(Cc1ccc(O)c(O)c1)C(=O)O | inactive | inactive | inactive | inactive | inactive | inactive | inactive | inactive | inactive |  | inactive |  | inactive |  | inactive | inactive | inactive | inactive
6 | Cc1cc(=O)oc2cc(O)ccc12 | inactive | inactive | inactive | 49 µM (active) |  | inactive |  | inactive | inactive |  | inactive | 43.6 µM (active) and 26.6 µM (active) | inactive |  | inactive | inactive | 21.1 µM (active) | 
7 | COc1ccc(CN(CCN(C)C)c2ccccn2)cc1 | inactive | inactive | inactive |  |  | inactive | inactive | inactive | inactive | inactive | inactive | inactive | inactive |  | inactive |  |  | 
8 | CN(C)C(=S)SC(=S)N(C)C | 3.35 µM (active) and 994 nM (active) and 486 nM (active) | inactive | 1.57 µM (active) and 1.09 µM (active) |  | inactive | inactive |  |  |  |  | 710 nM (active) and 389 nM (active) and 1.33 µM (active) |  | 3.99 µM (active) and 549 nM (active) and 944 nM (active) | 0.596 µM (active) | 502 nM (active) and 2.45 µM (active) and 1.68 µM (active) | 564 nM (active) and 1.68 µM (active) |  | 27.5 µM (active)
9 | Nc1ccc(S(N)(=O)=O)cc1 | inactive | inactive | inactive |  |  | inactive | inactive | inactive | inactive | inactive | inactive |  | inactive |  | inactive |  |  | 
